FGF22 binding: binders of recombinant human FGF22 by thermal shift; AID 651658; SYPRO orange fluorescence; percent of sucrose octasulfate shift, DMSO zero; actives 1.5% (n = 340,000); activity (Tm shift, normalised), % at 9.99 µM;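 active = mean Tm shift, scaled 0 neutral to 100 positive control, at about 1.3% or above, every replicate too, limit read from the data; inconclusive = no clear call, values can overlap the other calls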
esBAF inh: SWI/SNF esBAF complex inhibition | AID 602393 | actives 2% (n = 350,000) | mouse ES cells, Bmi1-luciferase knock-in reporter, 24 h; 100% = twice the neutral-well signal | reporter increase, % at 12.5 µM; in the data active = activation above about 40%; inconclusive = no clear call, values can overlap the other calls;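 note: 0% = median of the plate's neutral control wells and 100% = double that signal; a rise in the Bmi1 reporter signal indicates esBAF inhibition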
MLL AF4-AF9 inh: MLL-AF4/AF9 protein interaction inhibition; P42568; AlphaScreen, biotin-AF4 peptide binding to FLAG-AF9; inhibition, % at 10 µM; actives 0.47% (n = 350,000);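 active = every replicate reaching a set inhibition limit, whatever the replicate mean, cut at about 25% in these data; inconclusive = mean inhibition reaches that limit but some replicates miss it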;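 note: 0% = plate neutral control median and 100% = total signal loss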
Target sequence (P42568 whole entry, looked up): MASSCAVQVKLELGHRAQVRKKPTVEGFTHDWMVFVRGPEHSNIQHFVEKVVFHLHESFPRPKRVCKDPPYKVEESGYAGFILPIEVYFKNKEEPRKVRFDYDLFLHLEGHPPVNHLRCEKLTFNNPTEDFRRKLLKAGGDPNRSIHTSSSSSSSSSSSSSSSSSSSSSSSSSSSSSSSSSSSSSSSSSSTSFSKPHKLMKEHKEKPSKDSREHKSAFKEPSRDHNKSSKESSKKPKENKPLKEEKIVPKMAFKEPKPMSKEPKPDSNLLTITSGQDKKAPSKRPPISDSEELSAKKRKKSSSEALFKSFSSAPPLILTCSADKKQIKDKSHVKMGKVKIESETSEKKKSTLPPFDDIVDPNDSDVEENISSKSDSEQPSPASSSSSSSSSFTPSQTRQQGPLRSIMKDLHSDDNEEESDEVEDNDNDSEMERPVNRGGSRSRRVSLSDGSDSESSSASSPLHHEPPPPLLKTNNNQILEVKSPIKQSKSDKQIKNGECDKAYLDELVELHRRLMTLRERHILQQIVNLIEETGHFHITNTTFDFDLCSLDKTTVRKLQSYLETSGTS
SMARCA2 act: increases SMARCA2 function in MMTV reporter cells; MG213 cells, MMTV-luciferase reporter, dexamethasone, overnight; activation, % at 9.1 µM; actives 1% (n = 370,000); in the data active = activation above about 7.8%;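 note: 0% = vehicle wells and 100% = reference activator wells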
Wnt act: Wnt/beta-catenin pathway activation; actives 1.2% (n = 300,000); activation, % at 9.35 µM; Wnt/beta-catenin reporter cell assay, activator, plate reader; in the data active = activation above about 30%, passing the limit was not always enough; inconclusive = no clear call, values can overlap the other calls;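 note: 0% = neutral control wells and 100% = positive control wells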
MITF act: increases MITF-driven TRPM1 promoter luciferase signal | SK-MEL-5 TRPM1-promoter luciferase, 24 h; % of positive control, neutral wells = 0 | activation, % at 12.5 µM | actives 0.75% (n = 300,000) | AID 588334;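 active = mean activation of at least 80% with every replicate also reaching 80%; inconclusive = mean reaches 80% but some replicate falls short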;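 note: 0% = neutral control wells and 100% = parthenolide positive control wells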
The depositor's hits bear a star; ? = inconclusive; nt = not tested or not shown. Only some compounds are listed: those with a hit (about 4.3% of all), similar ones and a draw of the others.

SMILES	FGF22 binding	esBAF inh	MLL AF4-AF9 inh	SMARCA2 act	Wnt act	MITF act
Cc1noc(C)c1NC(=O)N(C)C[C@@H]1Oc2cc(C#CCC(C)C)ccc2S(=O)(=O)N([C@H](C)CO)C[C@H]1C	0.1	8.7	29.6*	nt	nt	nt
CC(C)NC(=O)Nc1ccc2c(c1)C(=O)N([C@@H](C)CO)C[C@H](C)[C@@H](CN(C)C(=O)Nc1ccc(F)cc1)O2	0.1	-0.2	0.0	nt	nt	nt
CCOc1ccc(OCc2ccc(C(=O)NC(C)C)o2)cc1	-0.1	15.2	-9.2	0.9	-0.9	nt
CCCC(=O)Nc1sc(C(=O)Nc2cccc(N)c2)c(C)c1C(=O)OC	-0.5	7.0	-1.1	5.4	37.1*	44.8
O=C(Nc1ccccc1)OCCOc1ccccc1	nt	52.1*	nt	6.7	nt	52.3
O=C(c1ccco1)N1CCn2c1nc1ccccc12	nt	46.5*	nt	3.8	nt	nt
c1ccc(-c2noc(C34CC5CC(CC(C5)C3)C4)n2)cc1	nt	nt	nt	-1.0	nt	17.1
COCC(=O)Nc1ccc2c(c1)[C@H]1C[C@H](CC(=O)NCc3ccc(OC)cc3)O[C@H](CO)[C@H]1O2	0.0	-0.6	-0.5	nt	nt	nt
C=CCOc1cccc(/C=C/c2nc3ccccc3c(=O)[nH]2)c1	0.1	-2.8	2.6	3.8	11.8	81.8*
Cc1nn(-c2nc3ccccc3s2)c(N)c1-c1ccc(Cl)cc1	nt	nt	nt	0.7	40.6*	79.0
COCC(=O)N(C[C@@H]1N[C@@H](CO)[C@@H]1c1ccc(C2=CCCC2)cc1)C(C)C	nt	3.8	nt	nt	nt	nt
O=C1/C(=C\c2cccnc2)SC(=S)N1c1ccc(F)cc1	-0.1	nt	0.1	-0.3	1.5	5.3
O=C(NC1CCCC(C(F)(F)F)C1)c1ccc([N+](=O)[O-])o1 (stereo unspecified)	0.2	18.7	-2.3	7.9*	0.2	-65.3
C[C@H]1CN([C@@H](C)CO)C(=O)c2cc(NC(=O)CCC(F)(F)F)ccc2O[C@H]1CN(C)C(=O)NC1CCCCC1	-0.4	-5.9	-2.9	nt	nt	nt
C[C@@H]1CCCCO[C@H](CN(C)C(=O)C2CCCCC2)[C@H](C)CN([C@@H](C)CO)C(=O)c2cc(NS(C)(=O)=O)ccc2O1	-0.1	-0.9	7.9	nt	nt	nt
COC(=O)C[C@H]1CC[C@@H]2[C@@H](COc3ccc(NC(=O)c4cc(F)cc(F)c4)cc3C(=O)N2C)O1	0.0	-2.5	nt	nt	nt	nt
Cc1noc(C)c1NC(=O)N(C)C[C@H]1Oc2ccc(NC(=O)C3CCCCC3)cc2C(=O)N([C@@H](C)CO)C[C@H]1C	-0.1	-4.7	-1.3	nt	nt	nt
CN1c2ccc(C3=CCCCC3)cc2[C@@H]2[C@@H](CCN2C(=O)C2CCCC2)[C@H]1CO	-0.4	-8.0	1.6	nt	nt	nt
COc1ccc(CNC(=O)C[C@H]2C[C@@H]3c4cc(NC(=O)CC5CC5)ccc4O[C@@H]3[C@@H](CO)O2)cc1	nt	7.8	nt	nt	nt	nt
CCc1ccc(NC(=O)C(=S)NC2CCCCC2)cc1	-0.1	29.7	-0.7	4.5	-4.4	119.2*
O=C(Nc1ccccc1)c1cc(S(=O)(=O)NCc2ccncc2)ccc1Cl	-0.2	nt	0.8	-2.8	-3.8	-25.7
COC(=O)[C@]12C[C@H](CC(=O)N3CCSCC3)C(=O)N(Cc3ccccc3)C1=C[C@H](C(C)(C)C)O[C@@H]2C	-0.3	nt	-0.4	-8.9	-2.0	nt
O=C(CCCN1CCC(C(=O)c2ccc(F)cc2)CC1)c1ccc(F)cc1	0.1	-1.6	-1.2	-1.7	1.4	-1.5
Cc1noc2ncnc(Oc3ccccc3Cl)c12	42.9*	nt	1.7	4.5	-1.1	-8.6
COc1ccc(NC(=O)c2ccc(-c3ccccc3C(F)(F)F)o2)cc1	44.2*	26.5	0.3	7.9*	0.7	50.1
SMILES	FGF22 binding	esBAF inh	MLL AF4-AF9 inh	SMARCA2 act	Wnt act	MITF act
Cc1cc(NC(=O)Nc2ccc(C)c(C)c2)no1	0.0	nt	-4.2	6.4	31.6*	61.2
COc1ccc(-c2ccc3ccccc3n2)cc1	0.0	nt	-3.5	5.6	9.1	47.7
c1ccc(-c2noc(C3CCCCC3)n2)nc1	nt	1.2	nt	4.4	36.2*	71.8
CCSc1nnc(-c2c[nH]c3ccccc23)o1	nt	49.3*	nt	nt	nt	45.0
CCN(CC)C(=O)[C@H]1C[C@H](CC(=O)NCCCN(C)C)C(=O)N2CCc3c([nH]c4cc(-c5ccco5)ccc34)[C@]12C	0.2	3.4	19.7	5.0	-1.2	9.7
CCOC(=O)c1nn(-c2ccc(C)c(C)c2)cc1O	nt	46.1*	nt	7.0	nt	?
CC(C)C[C@@H]1COc2cc(Br)ccc2S(=O)(=O)N1Cc1cn(Cc2ccc(C(F)(F)F)cc2)nn1	nt	nt	nt	3.0	nt	nt
Cc1ccccc1C(=O)NC1CCCCN(C(C)C)C1=O (stereo unspecified)	nt	nt	nt	-0.6	nt	nt
Cc1ccccc1C(=O)c1cccn1CC(=O)NCc1ccccc1Cl	-0.1	56.7*	9.1	3.0	8.5	57.2
Nc1c(C(=O)c2cccs2)oc2ccccc12	nt	54.3*	nt	2.8	nt	nt
COc1cc(C(=S)N2CCOCC2)ccc1OC(=O)/C=C/c1ccco1	43.1*	nt	0.6	-1.9	11.4	6.5
COc1ccc(C(=O)O/N=C(\N)c2ccccc2)cc1OC	0.0	?	-1.1	6.5	56.1*	49.0
O=C(C[C@H]1C=C[C@@H](NC(=O)c2ccncc2)[C@@H](CO)O1)NCc1ccncn1	nt	nt	-5.4	nt	nt	nt
CCOC(=O)c1c(C)[nH]c(C(=O)CN2C(=O)C(=O)N(CC(C)C)C2=O)c1C	0.0	nt	-1.8	-1.4	-1.0	5.1
Cc1cc(/C=C(\C#N)C(=O)Nc2ccccc2F)c(C)[nH]1	0.0	29.3	-0.1	1.7	19.1	106.0*
Cc1cccc(S(=O)(=O)N2C[C@@H]3[C@H](c4ccccc42)[C@H](CO)N3C(=O)CC2CC2)c1	0.2	-3.5	-16.1	nt	nt	nt
COc1ccc(S(=O)(=O)N(C)C[C@@H]2Oc3ccc(NC(=O)Nc4ccc(C(F)(F)F)cc4)cc3C(=O)N([C@H](C)CO)C[C@H]2C)cc1	0.5	-0.6	-0.2	nt	nt	nt
CO[C@H]1CN(C)C(=O)c2ccc(NC(=O)Nc3ccccc3F)cc2OC[C@@H](C)NC[C@H]1C	-0.2	2.2	-2.4	nt	nt	nt
C[C@@H]1CN([C@@H](C)CO)C(=O)Cc2cc(NC(=O)C3CCCCC3)ccc2O[C@H]1CN(C)S(=O)(=O)c1cn(C)cn1	0.0	1.0	-2.1	nt	nt	nt
O=C(Nc1cccc(Cl)c1)OCCOc1ccccc1	0.0	60.6*	-10.4	2.8	7.1	79.5
Cc1ccc2c(c1)COc1c3ccc(C(=O)N4CCOCC4)cc3nn1-2	0.2	56.5*	-3.2	5.1	42.8*	?
CCOCc1nnc(NC(=O)c2cc(C(=O)OC)cc([N+](=O)[O-])c2)s1	43.2*	nt	-0.4	-1.5	-2.0	0.3

Assay outcomes (PubChem)
